From PubChem
Compounds with a hit are over-represented: about 11% of the library has one in this group of screens.
PNC assembly inh – perinucleolar compartment assembly inhibition. PC3M PTB-GFP, PNC prevalence imaging, 16 h; stronger effect = lower value. activity change (PNC), negative = inhibition, % at 10 µM. 140,000 compounds, 3.1% hits;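 active = readout at or below -70, meaning at least 70% loss of cells showing the perinucleolar compartment, a nuclear body marking cancer cells; inconclusive = readout between -30 and a set limit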;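 also: plate controls were DMSO wells for no effect and camptothecin positive control wells for full effect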
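PC3M cells stably expressing PTB-GFP, 750–1000 cells/well, treated 16 h at 37 °C with compound (23 nl of library stock), in duplicate. After paraformaldehyde fixation and Hoechst stain, imaged at 20x; PNC prevalence scored by image analysis.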
ALDH1A1 inh – blocks purified human ALDH1A1 activity; 220,000 compounds, 7.3% hits; Potency, µM (doses to about 75.3 µM), without a hit: at the top dose activity, negative = inhibition, actives largely listed as inhibitors; AID 1030; P00352; Purified ALDH1A1, NADH fluorescence, propionaldehyde substrate;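 also: potency is read from the fitted curve at half-maximal effect; plate controls were no enzyme wells and a reference inhibitor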
Target sequence (P00352 whole entry, looked up): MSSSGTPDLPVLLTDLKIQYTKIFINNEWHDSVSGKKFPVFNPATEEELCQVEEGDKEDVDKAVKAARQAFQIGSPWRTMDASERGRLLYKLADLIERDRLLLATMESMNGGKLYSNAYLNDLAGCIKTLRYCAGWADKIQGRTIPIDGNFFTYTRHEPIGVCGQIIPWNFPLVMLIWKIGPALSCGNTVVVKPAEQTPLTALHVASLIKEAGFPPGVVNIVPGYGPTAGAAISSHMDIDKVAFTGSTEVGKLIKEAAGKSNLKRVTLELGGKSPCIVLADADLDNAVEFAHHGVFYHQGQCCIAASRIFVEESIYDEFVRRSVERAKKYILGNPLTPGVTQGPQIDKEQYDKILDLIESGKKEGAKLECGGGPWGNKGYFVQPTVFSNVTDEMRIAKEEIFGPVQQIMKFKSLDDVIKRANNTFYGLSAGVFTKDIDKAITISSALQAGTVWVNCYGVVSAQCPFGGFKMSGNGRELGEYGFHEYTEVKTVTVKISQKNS
HPGD inh – blocks human HPGD enzyme activity; 150,000 compounds, 4.3% hits; P15428; Potency, µM, inactives show at the top dose activity change, negative = inhibition, hits mostly inhibitors; AID 894; purified HPGD, NADH fluorescence kinetic, PGE2 substrate; also: potency is read from the fitted curve at half-maximal effect
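20 nM HPGD preincubated 15 min at room temperature with compound in 50 mM Tris-HCl pH 8, 0.01% Tween 20. Started with 1 mM NAD+ and 30 uM prostaglandin E2; NADH fluorescence (360/450 nm) read 5 times over 30-s intervals, last minus first.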
An asterisk follows results filed as active; ? = inconclusive; . = no result given; [ ] = remark or other dose. Unless noted, calls follow the shape of the dose curve; as a rule, active = well fitted inhibition curve with a large enough effect (not every such curve was filed as active); inconclusive = small, poorly fitted or top-dose-only effect, or another doubt; inactive = no such curve, though single readings can be large or run the other way. Unless noted, % is scaled to controls: 0 for no effect and ±100 for the full control effect.

SMILES	PNC assembly inh	ALDH1A1 inh	HPGD inh
O=C(CSc1ccc(Br)cc1)Nc1ccccc1Oc1ccccc1	49	-5%	-14%
O=C(CSC(=S)N1CCCCC1)Nc1ncc2c(n1)CC(c1ccco1)CC2=O (stereo unspecified)	.	4µM*	.
CCCC(=O)N=C1SC2CS(=O)(=O)CC2N1c1ccc(CC)cc1 (stereo unspecified)	15	-2%	1%
N#CCC(CNc1ncc(C(F)(F)F)cc1Cl)OC(=O)c1cccc(C(F)(F)F)c1 (stereo unspecified)	?	-10%	?
CCc1ccc(NC(=O)Nc2cccc(OC)c2)cc1	.	4%	.
NC(Cc1cnc[nH]1)C(=O)Nc1ccc2ccccc2c1 (stereo unspecified)	.	3%	-15%
CCOC(=O)C(C)C(C)=O (stereo unspecified)	.	6%	0%
CC1CCCN(CCCNC(=O)c2cc3c(Cl)nc4ccccc4c3s2)C1 (stereo unspecified)	.	-16%	.
COCCNC(=O)C(C)OC(=O)c1nsc(Cl)c1Cl (stereo unspecified)	21	6%	-2%
Cc1cc2occ(CC(=O)Nc3nnc(C4CC4)s3)c2cc1C	-13	1%	-6%
CCN(CC)c1ccc(/C=N/N2CCN(Cc3ccccc3)CC2)cc1	.	7.9µM*	.
CC(=O)Nc1ccc(S(=O)(=O)NC(C(=O)O)C2=CCC=CC2)cc1 (stereo unspecified)	7	-5%	-10%
CC(Oc1ccc(-n2cnnn2)cc1)C(=O)O (stereo unspecified)	.	15%	.
N#Cc1c(N)[nH]c(=S)c(C#N)c1-c1ccccc1	16	28µM*	-24%
c1nc2nc3c(c(N4CCOCC4)n2n1)CCCC3	-107*	3%	-12%
CCOc1ccc2c(c1)sc(N)[n+]2Cc1cc(C)cc2cccnc12	-85*	-7%	-11%
CCc1nnc(NC(=O)CSc2nnc(-c3ccco3)n2C)s1	14	3%	-3%
Cc1c(NC(=O)CN2CCN(c3ccc(F)cc3)CC2)c(=O)n(-c2ccccc2)n1C	.	4%	.
Cc1cnc(CNc2ncnc3ccc(-c4c(C)noc4C)cc23)cn1	.	-8%	.
c1ccc(CCC2CCCCN2Cc2nc(-c3ccc4c(c3)OCO4)no2)nc1 (stereo unspecified)	.	-8%	.
CCCCn1nnnc1NCc1ccc(N(CC)CC)cc1	-22	9%	2%
O=C(NCc1ccncc1)Nc1cccc(Cl)c1	?	7%	-14%
CN(C(=O)COC(=O)CNC(=O)c1ccc(Cl)cc1Cl)c1ccccc1	.	10%	.
Cc1ccccc1NS(=O)(=O)c1cc(C(N)=O)ccc1C	22	1%	-9%
Cc1ccc(OCC(=O)Nc2cccc(C)n2)c(C)c1	-25	2%	-8%
SMILES	PNC assembly inh	ALDH1A1 inh	HPGD inh
COCC(=O)Nc1nc(-c2ccc([N+](=O)[O-])cc2)cs1	.	1%	.
COC(=O)c1sccc1NC(=O)CSc1ccccc1N	.	-1%	.
COc1ccccc1N1CCN(C/C(O)=C(\C#N)c2nc(-c3ccccc3)cs2)CC1	20	11µM*	-21%
Cc1noc(C)c1C(=O)N1CCC2(CCCN(Cc3ccc(C#N)cc3)C2)CC1	.	5%	-3%
COc1cc2[nH]c(=S)n(Cc3cccs3)c(=O)c2cc1OC	.	1.1µM*	.
CCC(C)(C)n1nnnc1C(c1ccc(C)cc1)N1CCN(C(=O)c2ccco2)CC1 (stereo unspecified)	-14	-6%	1%
CCOC(=O)N1CCN(c2c(N3CCN(c4cccc(C)c4C)CC3)c(=O)c2=O)CC1	2	9%	-1%
O=C(c1ccccc1)N1CCN(CC#Cc2ccccc2)CC1	20	3%	-18%
CCOC(=O)c1c(N)sc2c1CCC(C)C2 (stereo unspecified)	?	13µM*	?
COc1ccc(C2C(C#N)=C(N)Oc3n[nH]c(C)c32)cc1Cn1nnc2ccccc21 (stereo unspecified)	45	?	?
CN(C)c1ccc(NC(=O)c2cccc(N3C(=O)CCC3=O)c2)cc1	-8	19µM*	-12%
CCOC(=O)C1CCN(C(=O)C2CCCCC2)CC1	15	?	-2%
COc1ccc(N(C(=O)c2ccc(Br)o2)C2C=CS(=O)(=O)C2)cc1 (stereo unspecified)	60	?	-4%
S=C(NC1CCCCC1)N(CCc1ccccc1)CCc1ccccc1	69	-5%	.
Cn1cc(C(N)=O)c2ccccc21	.	10%	.
NC(=O)C1CCN(C(=O)c2cc(S(=O)(=O)N3CCOCC3)c(Cl)cc2Cl)CC1	-11	-4%	-4%
CC(C)CNC(=O)c1ccc(Cl)c(Cl)c1	13	11%	22µM*
O=C(COc1ccc2c(c1)CCC2)N1CCc2ccccc21	-81*	-11%	-10%
Cn1c(=O)[nH]c(=O)c2c1nc(N1CCCC1)n2CCCSc1nnnn1-c1ccccc1	10	11µM*	-12%
COc1ccc(N=C/C=C2/C=C(c3ccccc3)OC(C)(C)O2)cc1	.	1.4µM*	.
S=c1[nH]nc(Cc2noc3ccccc23)n1-c1ccc(Cl)cc1	.	-7%	.
Cn1c(=O)c2c(nc(SCC(=O)OCc3ccccc3)n2C)n(C)c1=O	-96*	0%	3%
Cc1cccc(NC(=O)c2sc3nc4c(c(-c5cccs5)c3c2N)CN(C)CC4)c1	-20	14µM*	-17%
O=C(CCS(=O)(=O)c1ccc(Br)cc1)Nc1ccc2c(c1)OCO2	-18	?	-7%
O=C(CSCc1ccco1)NC1CCCC1	?	?	28µM*
SMILES	PNC assembly inh	ALDH1A1 inh	HPGD inh
O=S(=O)(NCCSc1nnnn1-c1ccccc1)c1cccs1	-10	13µM*	-10%
Cc1nc([N+](=O)[O-])c(Br)n1CC(=O)c1ccc(F)cc1	.	-3%	.
NCCCCCCN	.	2%	-6%
Cc1ccsc1/C=N/n1c(COc2ccccc2)n[nH]c1=S	-17	20µM*	14µM*
COc1cc(OC)c2c(C)c(Cl)c(=O)oc2c1	-19	?	?
CC(C)CC(c1nnnn1Cc1ccc(F)cc1)N1CCC(C(N)=O)CC1 (stereo unspecified)	.	12%	.
CCOC(=O)c1sc(=S)n(-c2ccc(Cl)cc2)c1C	?	?	-9%
C=CCN=c1scc(-c2ccccc2)n1/N=C/c1ccccn1	-106*	-10%	-6%
CC1CCCC(NC(=S)NC(=O)c2cncc(Br)c2)C1C (stereo unspecified)	0	?	-12%
CC(C)(C)c1ccc(NC(=O)COC(=O)CCN2C(=O)c3cccc([N+](=O)[O-])c3C2=O)cc1	38	?	-7%
CC(=O)NN1C(=O)c2ccc(Oc3cccc([N+](=O)[O-])c3)cc2C1=O	43	-4%	-9%
Clc1ccc(-c2nc3ccncc3[nH]2)cc1	13	11µM*	?
CN(C)S(=O)(=O)c1ccc(/C(O)=C2/C(=O)C(=O)N(CCN3CCCCC3)C2c2cccnc2)cc1 (stereo unspecified)	.	22µM*	-9%
Nc1nonc1-n1nnc(C(=O)O)c1-c1cccs1	10	-4%	-11%
O=C1CC2(CCCC2)CC(=O)N1CCNC[C@H]1COc2ccccc2O1	.	?	-1%
